Screens from PubChem.
The list is not random: actives were taken first. Their share in the collection is about 3.5%.
Tau fluor cs – counter-screen for tau fibril formation inhibitors | tau K18 P301L Alexa594 fluorescence, heparin fibrillization | Potency, µM (titrated, usually from 57.7 µM), for inactives: at the highest dose activity change, negative = decrease | 280,000 compounds, 0.93% hits | AID 1463; further: nearly all actives have a fitted effect of over 55% in size
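Human K18 P301L tau (15 uM unlabeled plus 0.24 uM Alexa 594-labeled, final) in 100 mM sodium acetate pH 7 was mixed with compound and 20 uM heparin and incubated 6 hr at 37 C.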
JMJD2E inh – blocks human JMJD2E demethylase activity | JMJD2E catalytic domain, FDH-coupled NADH fluorescence (FDH is formaldehyde dehydrogenase) | 230,000 compounds, 1.6% hits | Potency, µM (series often up to 57.1 µM), for inactives: top-dose activity change, negative = inhibition, usual class: inhibitors; active means well fitted inhibition curve with a large enough effect, not every such curve was filed as active; inconclusive means small, poorly fitted or top-dose-only effect, or another doubt; inactive means no such curve, though single readings can be large or run the other way;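 further: 0% = wells with enzyme and -100% = buffer wells without enzyme; nearly all actives have a fitted effect of over 50% in size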
Target sequence (B2RXH2 1-337 limits assumed): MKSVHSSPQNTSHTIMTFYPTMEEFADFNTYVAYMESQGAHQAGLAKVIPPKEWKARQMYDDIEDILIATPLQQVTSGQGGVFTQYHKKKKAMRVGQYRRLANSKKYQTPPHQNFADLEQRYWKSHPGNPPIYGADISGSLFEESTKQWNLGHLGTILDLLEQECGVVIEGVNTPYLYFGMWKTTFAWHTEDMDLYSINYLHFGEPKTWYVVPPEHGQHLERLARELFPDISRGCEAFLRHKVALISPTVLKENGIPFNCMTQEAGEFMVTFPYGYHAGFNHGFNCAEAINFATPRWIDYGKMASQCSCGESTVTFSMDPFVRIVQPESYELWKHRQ
TR SRC2 fluor cs – alters Texas Red total fluorescence, flagging assay interference; TRb/SRC2 Texas Red total fluorescence interference; Potency, µM (series often up to 106 µM), for the others: at the top dose fluorescence change, negative = quenching; 280,000 compounds, 0.29% hits; AID 1479; active means well fitted curve in either direction with a large enough effect; inconclusive means small, poorly fitted or top-dose-only effect
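Flags fluorescent or light-absorbing compounds by total fluorescence, S + 2P, at 555 nm excitation and 632 nm emission. Mixture: 20 nM Texas Red SRC2 peptide, 0.6 uM human TRb LBD, 1 uM T3, 5% DMSO; compound exposure 5 h at ambient temperature.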
Tau ThT inhib – tau fibrillization inhibition (ThT binding); recombinant tau K18 P301L, heparin-induced fibrillization, ThT fluorescence; Potency, µM (series often up to 57.4 µM), for the others: at the top dose activity, negative = inhibition, actives largely listed as inhibitors; AID 1460; 270,000 compounds, 2.1% hits; P10636; further: nearly all actives have a fitted effect of over 55% in size
Target sequence (P10636 561-689 P618L limits assumed): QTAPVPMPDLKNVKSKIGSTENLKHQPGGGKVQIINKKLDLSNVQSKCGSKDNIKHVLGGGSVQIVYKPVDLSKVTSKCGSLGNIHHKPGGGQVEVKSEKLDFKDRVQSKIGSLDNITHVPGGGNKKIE
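Using a mix of unlabeled (15 uM) and Alexa 594-labeled (0.24 uM) tau K18 P301L, heparin-triggered fibrillization over 6 hr at 37 C was scored by ThT fluorescence.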
TRb SRC2 PPI – disrupts binding of human TR beta to SRC2; TRbeta-SRC2 peptide binding, fluorescence polarization; receptor liganded with 1 µM T3; Potency, µM (titrated, usually from 106 µM), inactives show top-dose activity change, negative = inhibition, actives largely listed as inhibitors; 280,000 compounds, 0.065% hits;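 further: plate controls were bound peptide for no effect and peptide without receptor for full effect; nearly all actives have a fitted effect of over 50% in size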
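Assay buffer: 20 mM Tris-HCl, 100 mM NaCl, 10% glycerol, 1 mM EDTA, 0.01% NP-40, 1 mM DTT, 1 uM T3, 5% DMSO; TRb LBD 0.6 uM, Texas Red SRC2 20 nM; FP after 5 hr.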
Tau FP inhib – inhibitors of human tau fibril formation; K18 P301L tau heparin fibrillization, Alexa594 FP, 6 h; Potency, µM (series often up to 57.7 µM), for the others: at the top dose activity, negative = inhibition, most hits filed as inhibitors; 280,000 compounds, 0.39% hits; further: nearly all actives have a fitted effect of over 55% in size
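K18 P301L tau (15 uM unlabeled/0.24 uM Alexa 594-labeled, final) + compound + heparin 20 uM final; 100 mM NaOAc pH 7; 6 hr 37 C; ThT 30 uM final added, 1 hr RT; FP ex 555/em 632 nm.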
Active calls of the source: *; ? = inconclusive; . = no result given; [ ] = remark or other dose. Unless noted, the call rests on the fitted dose curve; in most records, active means well fitted curve in the direction sought with a large enough effect; inconclusive means small, poorly fitted or top-dose-only effect, or another doubt; inactive means no such curve, though single readings can be large; an effect the other way counts as inactive or inconclusive. Unless noted, on the % scale 0 is the no-effect control and ±100 the full control effect; potency means the concentration at half of the fitted maximal effect.

SMILES	Tau fluor cs	JMJD2E inh	TR SRC2 fluor cs	Tau ThT inhib	TRb SRC2 PPI	Tau FP inhib
COc1ccc(OCC(=O)N2CCN(CCc3ccccn3)CC2)cc1	-2%	.	3%	-4%	4%	2%
CC(=O)OC1(c2ccccc2)CCN(C2CCCCC2)CC1C (configuration not stated)	-2%	5%	2%	-1%	8%	0%
COc1ccc(-c2nc3ccccc3c(=O)n2-c2ccc(OC)cc2)cc1	-9%	3%	-1%[53 µM]	-11%	6%[53 µM]	-1%
O=C(Cc1cc(=O)[nH][nH]1)N/N=C/c1ccccc1Cl	2%	4%	1413µM*[quencher]	?	-9%	?
NC1CCc2cc(O)c(O)cc2C1 (configuration not stated)	?	?	-5%	?	-2%	?
CC1COC2=C1C(=O)C(=O)c1c2ccc2c1CCCC2(C)C (configuration not stated)	?	?	-1%	13µM*	-11%	?
CC(C)[C@@]1(NC(=O)[C@@H]2C[C@H]3c4cccc5[nH]cc(c45)C[C@@H]3N(C)C2)O[C@@]2(O)[C@H]3CCCN3C(=O)[C@H](Cc3ccccc3)N2C1=O	13µM*[quencher]	2%	0%	?	1%	0%
c1nc[n]([Sn]([CH]2CCCCC2)([CH]2CCCCC2)[CH]2CCCCC2)n1	.	.	0%	.	-8%	.
Oc1cc2c(cc1O)[C@H]1c3ccccc3CNC1CC2 (some centres not stated)	?	20µM*	-5%	?	-3%	-16%
COc1cc(N2CCOCC2)ccc1/C=C1\C(=O)NC(=O)N(Cc2cccs2)C1=O	-14%	1%	3%	?	2%	-1%
COc1ccc2c(c1OC)CN1CCc3cc4c(cc3[C@H]1C2)OCO4	.	-9%[25.5 µM]	-3%[53 µM]	.	-4%[53 µM]	.
O=C(O)CC1OCC=C2CN3CCC45C6=CC(=O)C(=O)C([N+](=O)[O-])=C6NC4C1C2CC35 (configuration not stated)	?	0.063µM*	-11%	7.1µM*	?	?
C/C(=N\NC(=O)c1ccccc1O)c1c(O)n(Cc2ccccc2)c(=O)[nH]c1=O	?	?	-11%	14µM*	3%	13%
O=[N+]([O-])c1cccc(CN2CCN(Cc3ccc(Cl)cc3)CC2)c1	-14%	28µM*	-1%	-7%	-3%	?
Cc1cc(OC(=O)N(C)C)nc2c1c(C)nn2C	-15%	?	-4%	-11%	2%	0%
C=CCNC(=S)Nc1ccc(OC(=O)Nc2ccc(Cl)c(Cl)c2)cc1	?	-2%	2%	?	0%	16µM*
CCN1C(=O)C(=Cc2ccc(N3CCOCC3)o2)C(=O)N(CC)C1=S	-28%	0%	1%	18µM*	0%	-10%
CCOP(=O)(C1=C(O)C(=O)C(C(C)(C)C)=CC1=O)c1ccccc1 (configuration not stated)	-22%	-8%	2%	22µM*	?	?
Cc1cc2cc(CNC(=O)Nc3ccc(Cl)c(Cl)c3)ccc2n1C	?	-9%	9%	-10%	-4%	-14%
Oc1ccc2c3c1O[C@H]1c4c(c5ccccc5n4Cc4ccccc4)C[C@]4(O)[C@H](C2)N(CC2CC2)CC[C@@]314	?	3%	0%	?	2%	0%
COc1ccccc1CCNCc1ccc(OC)c(OC)c1OC	0%	5.6µM*	-5%	0%	-2%	-1%
O=C1OCCC1NC1=NCCC1 (configuration not stated)	4%	4%	4%	-5%	-3%	-1%
COc1ccc(CCNCc2ccc(OC)c(OC)c2OC)cc1	-5%	?	2%	-5%	3%	-4%
COC1CCCCC1NCCc1ccccc1 (configuration not stated)	-15%	16µM*	12%	?	2%	1%
COc1ccc(N2C(=O)CC(=O)NC2=O)cc1	-6%	-2%	-3%	?	-4%	-9%
SMILES	Tau fluor cs	JMJD2E inh	TR SRC2 fluor cs	Tau ThT inhib	TRb SRC2 PPI	Tau FP inhib
Cc1ccccc1-n1c(/C=C/c2c(C)[nH]c3ccccc23)nc2ccccc2c1=O	4µM*[quencher]	.	-2%	?	-9%	?
CCOc1ccc(-c2nc3cc(NC(=O)COc4cccc(C)c4)ccc3o2)cc1	-2%	.	14µM*[quencher]	?	?	2%
COc1ccc(Nc2c(-c3cc(Br)ccc3O)nc3ncccn23)cc1OC	8.9µM*[quencher]	.	-2%	?	4%	14%
CCOc1ccc(-n2c(O)c(N=Nc3ccc([N+](=O)[O-])cc3)c(=O)[nH]c2=O)cc1	-5%	7%	-2%	?	-2%	10%
COCCCNC(=O)c1c(N)n(Cc2ccco2)c2nc3ccccc3nc12	?	?	-3%	?	8%	-2%
CCCSC(=O)Cl	.	.	-2%	.	6%	.
C[C@H]1COC2=C1C(=O)C(=O)c1c2ccc2c1CCCC2(C)C	-28%	?	-6%	13µM*	?	?
CCN(CC)CCO[C@H]1CC[C@@]2(C)C(=CC[C@@H]3[C@H]2CC[C@]2(C)C(=O)CC[C@H]32)C1	-13%	-8%	-4%	-13%	1%	-6%
O=C(CSC1c2ccccc2-c2ccccc21)N/N=C/c1ccccc1C(=O)O	2%	-13%	-1%	-11%	-13%	0%
CN1c2ccc([N+](=O)[O-])cc2CC2(C(=O)NC(=O)N(c3ccc(Br)cc3)C2=O)C1c1ccccc1 (configuration not stated)	-14%	1%	4%	16µM*	5%	-1%
C/C(=N\Nc1ccccc1)c1c(O)n(Cc2ccccc2)c(=O)[nH]c1=O	0%	-5%	0.071µM*[quencher]	2%	-17%[53 µM]	2%
O=c1[nH]c(O)c(N=Nc2cc([N+](=O)[O-])ccc2O)c(=O)[nH]1	-17%	165%	13%	14µM*	11%	-5%
Cc1cc(O)c2c(c1)C(=O)c1cc(O)cc(O)c1C2=O	16µM*[quencher]	3%	?	10µM*	6%	11%
C[C@]12CC[C@@H]3c4ccc(O)cc4CC[C@H]3[C@@H]1C[C@@H](O)[C@@H]2O[C@@H]1O[C@H](C(=O)O)[C@@H](O)[C@H](O)[C@H]1O	-8%	22µM*	-1%	-15%	0%	9%
C=C1[C@@H]2C[C@@]3([C@H]1O)[C@H]1C[C@@H]4[C@@]5(C)CC[C@H](O)[C@]4([C@H]1N(CC)C5)[C@H]3C[C@H]2O	.	-21%[25.5 µM]	-6%[53 µM]	.	-6%[53 µM]	.
